# Source: PubChem BioAssay (National Center for Advancing Translational Sciences (NCATS))
# Sampled rows, rich in hits. Any-hit rate of the full collection: about 19%.
# TDP1 cell noCPT – qHTS for Inhibitors of human tyrosyl-DNA phosphodiesterase 1 (TDP1): qHTS in cells in absence of CPT; DT40 Tdp1-/- hTDP1 cells, no CPT, ATP luminescence, 48 h; Potency, µM (highest dose often 46.2 µM), for the others: top-dose activity change, negative = growth inhibition, most hits filed as inhibitors; 15% of 420,000 active; AID 686978, 2013; also: potency is read from the fitted curve at half-maximal effect; nearly all actives have a fitted effect of over 55% in size
#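 Stably hTDP1-transfected Tdp1-null chicken DT40 cells were treated with library compounds minus camptothecin and grown for at least 48 hr at 37 °C, after which cellular ATP was quantified by luminescence.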
# IL-1B inflam inh – qHTS for Inhibitors of Inflammasome Signaling: IL-1-beta AlphaLISA Primary Screen. THP-1 LPS/ATP IL-1B secretion, AlphaLISA, 16 h; active compounds read low. 4.7% of 360,000 active. activity change, % at 57.5 µM. AID 743279, 2014; in the data active = activity change below about -50%; inconclusive = mostly about -30% to -49%
#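 THP-1 cells pretreated 1 hr with compounds (up to 57.5 uM final), then stimulated with LPS (250 ng/mL final) plus ATP (1.25 mM final); secreted IL-1B measured by AlphaLISA after 16 hr, decreased signal indicating inhibition.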
# HT1080 IDH1KD tx – qHTS for induction of synthetic lethality in tumor cells producing 2HG: qHTS for the HT-1080-IDH1KD cell line; Potency, µM (titrated, usually from 46.1 µM), for the others: top-dose activity, negative = toxicity, actives largely listed as cytotoxic; HT-1080 IDH1 knockdown viability, ATP luminescence, 48 h; AID 686971, 2013; 2% of 360,000 active;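 also: potency is read from the fitted curve at half-maximal effect; 0% = DMSO wells and -100% = cell-free medium wells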
#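 Knockdown cells (IDH1KD HT-1080) received compounds 2 h after plating at 750 cells/well and were kept 48 h at 37 °C in 5% FBS RPMI. A CellTiter-Glo luminescence read gave % activity for curve fitting.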
# HT1080-NT tox – qHTS for induction of synthetic lethality in tumor cells producing 2HG: qHTS for the HT-1080-NT fibrosarcoma cell line; HT-1080-NT fibrosarcoma viability, CellTiter-Glo ATP luminescence, 48 h; Potency, µM (series often up to 46.1 µM), inactives show at the highest dose activity, negative = less viability, hits mostly cytotoxic; 1.6% of 360,000 active; AID 686970, 2013;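 also: NT is the 2HG producing partner of a matched IDH1 knockdown line; potency is read from the fitted curve at half-maximal effect; 0% = DMSO-treated cells and -100% = media-only wells without cells; nearly all actives have a fitted effect of over 55% in size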
#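 A 48-hour cytotoxicity screen used HT-1080-NT cells plated 2 hours before compound delivery. ATP-based CellTiter-Glo luminescence measured viability, normalized to DMSO and no-cell controls.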
# DT40 TDP1 CPT – qHTS for Inhibitors of human tyrosyl-DNA phosphodiesterase 1 (TDP1): qHTS in cells in presence of CPT | AID 686979, 2013 | Potency, µM (highest dose often 46.2 µM), without a hit: at the top dose activity change, negative = growth inhibition, usual class: inhibitors | chicken DT40 Tdp1-/-;hTDP1 cells + 20 nM CPT, ATP luminescence, 48 h | 12% of 420,000 active; also: potency is read from the fitted curve at half-maximal effect; nearly all actives have a fitted effect of over 55% in size
#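 Cell growth measured by CellTiter-Glo luminescence after a minimum 48 h, 37 C compound exposure with 20 nM CPT in Tdp1-knockout DT40 cells stably expressing hTDP1, seeded 400/well; qHTS titration format.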
# * hit, by the source's call; ? = inconclusive; · = not tested or not shown; [ ] = remark or other dose. Unless noted, calls follow the shape of the dose curve; as a rule, active = well fitted curve in the direction sought with a large enough effect; inconclusive = small, poorly fitted or top-dose-only effect, or another doubt; inactive = no such curve, though single readings can be large; an effect the other way counts as inactive or inconclusive. Unless noted, % is scaled to controls: 0 for no effect and ±100 for the full control effect.
SMILES,TDP1 cell noCPT,IL-1B inflam inh,HT1080 IDH1KD tx,HT1080-NT tox,DT40 TDP1 CPT
Nc1ccc(N2CCOCC2)c(S(=O)(=O)Nc2cc(Cl)ccc2Cl)c1,1.3%,38.0,-21.7%,-21.9%,-2.3%
COc1ccc(C(=O)Nc2ccc(S(=O)(=O)N(C)c3ccccc3)cc2)cc1,16.4µM*,-64.7*,?,-17.4%,-24.7%
O=C1ON=C(c2ccccc2)/C1=C/c1ccc(O)c(O)c1,?,0.3,-17.9%,-7.0%,?
COc1cccc(/C=N/Nc2ccnc(=O)[nH]2)c1O,0.0651µM*,127.4,?,?,0.0231µM*
CC(=O)Oc1ccc(C(=O)Nc2cccc(C(=O)NC(C)(C)C)c2)cc1,-26.6%,-19.3,-26.8%,?,11.2%
CCCCNC(=O)C1(C)CCCCN1Cc1ccc(OCc2ccccc2)cc1 (centres undefined),20.6µM*,-24.9,?,?,20.6µM*
CC(=O)Nc1nc(-c2ccccc2)nc(-c2ccccc2OC(C)=O)n1,18.4µM*,-50.2*,?,?,?
COc1ccc(-c2csc(C(C)(O)c3cccc(OC)c3)n2)cc1 (centres undefined),?,9.3,?,-14.5%,16.4µM*
O=C(c1ccc(Cl)c(Cl)c1)N1CCC(=O)N([C@H](COCc2cccc(C(F)(F)F)c2)Cc2ccccc2)CC1,?,-12.0,?,?,?
O=C(Nc1ccccc1Cl)c1cc(C2CCCCN2S(=O)(=O)c2ccc(F)cc2F)on1 (centres undefined),20.6µM*,42.3,-27.9%,1.2%,16.4µM*
COc1cccc(Cn2c(=O)c(-c3cc(F)cc(F)c3)nc3cnc(N4CCN(C)CC4)nc32)c1,15.2%,·,·,·,1.6%
COc1cc(/C=C/CN2CCOc3ccc(C(O)c4cccnc4)cc3C2)ccc1O (centres undefined),?,·,·,·,16.1%[9.04 µM]
C=CC[C@@H](Cc1ccc(F)cc1)C(=O)OC[C@H]1CCCN1C(=O)[C@@H](CC=C)CC(=O)N(CCO)Cc1ccccc1,13µM*,-56.0*,-27.7%,-18.3%,14.6µM*
Cc1cc(NC(=O)CSc2nnc(-c3ccccc3)c(-c3ccccc3)n2)no1,5.17µM*,-3.0,5.17µM*,2.91µM*,3.66µM*
CC1=C(C(=O)N(C)C)CC(CC(=O)NCCCCc2ccccc2)C(=O)N1CCCN1CCCC1=O (centres undefined),9.4%,20.2,4.0%,9.0%,2.6%
CC(=O)c1ccc(C)cc1OC(=O)c1cccc(F)c1,-3.8%,-3.6,6.9%,6.5%,13.8%
COc1ccc(C(=O)N/N=C/C(Br)=C/c2ccccc2)cc1,14.6µM*,-57.7*,-13.2%,-11.3%,13µM*
O=C1NC(c2ccc3c(c2)OCO3)Nc2ccccc21 (centres undefined),16.4µM*,41.4,5.3%[9.24 µM],?,23.1µM*
COc1ccc(/C=N/NC(=O)c2nnn(-c3nonc3N)c2-c2cccs2)c(OC)c1,11.4%,-7.7,-0.1%,1.7%,-2.0%
Cc1ccc(NC(=O)Cn2nnc3ccccc3c2=O)cc1C,-10.0%,0.0,-19.9%,-13.3%,5.5%
O=C(Nc1ccc(F)cc1)C(c1cc2ccccc2o1)N1CCN(c2cccc(C(F)(F)F)n2)CC1 (centres undefined),?,34.6,17.2%,24.3%,?
O=C(Nc1ccc(-c2nc3ccccc3[nH]2)cc1)C1CCCN(Cc2ccn[nH]2)C1 (centres undefined),?,-21.6,-0.1%,-9.9%,?
Cn1c(=O)c2sccc2n2c(CCCC(=O)N3CCN(c4ccccn4)CC3)nnc12,-6.5%,19.2,7.9%,-6.4%,0.1%
Cc1cc(N2CCN(C)CC2)ccc1NC(=O)c1cccc(S(=O)(=O)N2CCc3ccccc3C2)c1,18.4µM*,-103.4*,-103.0%,?,23.1µM*
CCCn1c(C(CO)Nc2nc(-c3cccc(Br)c3)cs2)nc2ccccc21 (centres undefined),?,-56.9*,-26.0%,?,?
Cc1ccccc1S(=O)(=O)NC(=O)C1(C)CCN1C(=O)c1ccccc1CCc1ccccc1 (centres undefined),-9.9%,-11.3,9.7%,1.3%,5.6%
Cc1ccccc1NC(=O)CSc1nnc(-c2cccc(Cl)c2)o1,-0.8%,·,·,·,-12.2%
COc1ccc(NC(=O)CNC(=O)Cn2ccc3ccccc3c2=O)cc1OC,6.8%,·,·,·,2.3%
